Data published in PubChem BioAssay.

How the values were obtained:
[1] = tested on: Botulinum neurotoxin type F light chain protease (Clostridium botulinum); assay: Botulinum neurotoxin type F light chain protease inhibition, multiplex microsphere flow cytometry, validation set (AID 588459); conditions: multiplex microsphere protease substrate cleavage assay, at 10 µM, stronger effect = higher value
[2] = biological target: Botulinum neurotoxin type A (Clostridium botulinum) (UniProt P0DPI0); assay: BoNT/A light chain protease inhibitors, biochemical, multiplex microsphere flow cytometry, validation set (AID 588460); conditions: at 10 µM, stronger effect = higher value
[3] = biological target: Lethal factor (Bacillus anthracis) (UniProt P15917); assay: Lethal factor protease inhibitors, Bacillus anthracis, multiplex microsphere cleavage assay, validation set (AID 588461); conditions: flow cytometry, at 10 µM, stronger effect = higher value

Measured: inhibition

Chain of Lethal factor (Bacillus anthracis) (P15917 whole entry, looked up): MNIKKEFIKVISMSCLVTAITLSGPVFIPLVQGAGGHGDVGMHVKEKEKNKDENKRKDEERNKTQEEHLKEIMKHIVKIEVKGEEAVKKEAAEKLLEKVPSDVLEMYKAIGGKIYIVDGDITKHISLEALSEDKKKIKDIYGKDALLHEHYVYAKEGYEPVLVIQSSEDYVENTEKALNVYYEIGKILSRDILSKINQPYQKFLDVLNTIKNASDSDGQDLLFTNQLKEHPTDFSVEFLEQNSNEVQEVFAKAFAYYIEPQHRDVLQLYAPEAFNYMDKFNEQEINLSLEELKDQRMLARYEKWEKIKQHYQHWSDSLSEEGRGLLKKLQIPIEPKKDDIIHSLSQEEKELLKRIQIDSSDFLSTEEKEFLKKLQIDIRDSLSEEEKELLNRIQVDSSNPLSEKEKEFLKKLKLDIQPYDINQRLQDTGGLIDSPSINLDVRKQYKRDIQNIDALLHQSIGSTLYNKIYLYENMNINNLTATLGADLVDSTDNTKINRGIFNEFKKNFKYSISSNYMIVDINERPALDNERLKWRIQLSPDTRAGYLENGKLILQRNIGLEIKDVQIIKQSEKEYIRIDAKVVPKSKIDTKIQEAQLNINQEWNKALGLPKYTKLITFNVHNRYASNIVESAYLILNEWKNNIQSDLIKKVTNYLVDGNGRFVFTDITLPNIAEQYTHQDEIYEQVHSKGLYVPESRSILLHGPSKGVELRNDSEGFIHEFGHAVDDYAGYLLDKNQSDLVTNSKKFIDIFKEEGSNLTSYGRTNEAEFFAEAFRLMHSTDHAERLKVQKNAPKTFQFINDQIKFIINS
Chain of Botulinum neurotoxin type A (Clostridium botulinum) (P0DPI0 whole entry, looked up): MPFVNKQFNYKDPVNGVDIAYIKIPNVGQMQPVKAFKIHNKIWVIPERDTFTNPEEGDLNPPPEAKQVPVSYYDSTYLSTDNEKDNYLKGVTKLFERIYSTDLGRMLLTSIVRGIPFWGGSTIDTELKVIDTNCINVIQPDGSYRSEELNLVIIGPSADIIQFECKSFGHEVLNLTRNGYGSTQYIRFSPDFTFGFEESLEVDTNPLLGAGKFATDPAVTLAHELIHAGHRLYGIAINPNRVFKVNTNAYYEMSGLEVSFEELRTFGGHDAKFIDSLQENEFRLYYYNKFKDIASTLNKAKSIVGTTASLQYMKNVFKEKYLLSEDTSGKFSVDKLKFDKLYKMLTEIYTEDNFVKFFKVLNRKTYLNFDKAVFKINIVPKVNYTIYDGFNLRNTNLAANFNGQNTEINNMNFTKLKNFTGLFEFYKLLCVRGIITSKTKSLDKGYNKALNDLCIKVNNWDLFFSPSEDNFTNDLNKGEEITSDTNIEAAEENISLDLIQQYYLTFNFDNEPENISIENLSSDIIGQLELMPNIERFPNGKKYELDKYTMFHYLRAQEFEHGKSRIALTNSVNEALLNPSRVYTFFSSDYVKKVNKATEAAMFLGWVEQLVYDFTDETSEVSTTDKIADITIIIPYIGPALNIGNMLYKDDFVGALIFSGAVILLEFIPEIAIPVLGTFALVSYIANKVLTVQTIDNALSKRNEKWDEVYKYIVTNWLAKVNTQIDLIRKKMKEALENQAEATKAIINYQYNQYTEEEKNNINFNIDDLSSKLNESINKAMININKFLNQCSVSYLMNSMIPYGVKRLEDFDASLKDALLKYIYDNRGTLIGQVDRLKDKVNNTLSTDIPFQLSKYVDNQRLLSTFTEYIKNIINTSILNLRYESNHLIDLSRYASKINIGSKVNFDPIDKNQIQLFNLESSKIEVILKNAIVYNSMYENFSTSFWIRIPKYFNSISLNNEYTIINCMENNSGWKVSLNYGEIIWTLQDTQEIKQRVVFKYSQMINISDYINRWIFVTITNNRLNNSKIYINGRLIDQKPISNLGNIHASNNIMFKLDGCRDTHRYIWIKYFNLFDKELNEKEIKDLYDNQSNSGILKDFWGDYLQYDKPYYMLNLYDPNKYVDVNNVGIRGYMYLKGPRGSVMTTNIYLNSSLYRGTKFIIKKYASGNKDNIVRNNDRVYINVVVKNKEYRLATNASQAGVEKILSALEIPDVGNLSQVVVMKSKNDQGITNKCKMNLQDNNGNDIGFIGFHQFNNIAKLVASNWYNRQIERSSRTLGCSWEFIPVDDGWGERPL

CN1C(=O)C(O)(CC(=O)/C=C/C=C/c2ccccc2)c2ccccc21 (stereo not given)
inactive: [1] -1.9% | [2] -0.3% | [3] -0.3%

CC[n+]1c(C)sc2cc(C)ccc21
inactive: [1] 3.6% | [2] 1.9% | [3] -1.6%

CCN(Cc1ccncc1)Cc1nc(Cc2ccccc2Cl)no1
inactive: [1] -4.4% | [2] -0.8% | [3] -2.6%

CCCN(CCC)S(=O)(=O)c1ccc(C(=O)O)cc1
inactive: [1] 2.8% | [2] 1.1% | [3] 0%

CN(CCO)CC(O)Cn1cnc2c1c(=O)n(C)c(=O)n2C (stereo not given) (tested in a mixture with another compound)
inactive: [1] -0.4% | [2] 1.1% | [3] -3.6%
